# This is a sample that favours compounds with a hit; in the whole collection about 4.9% have one here.
# PP1 counter: PP1-alpha phosphatase inhibitors, primary screen, counter-screen for PP5 inhibitor project, biochemical, fluorescence, OMFP substrate, single point | Serine/threonine-protein phosphatase PP1-alpha catalytic subunit (Homo sapiens), P62136 | purified PP1alpha | inhibition, % at 6.7 µM | 320,000 compounds, 0.9% hits;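 active = inhibition above the mean inhibition of all tested compounds plus 3 SD, computed separately for each screening campaign, cut at about 15% in these data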
# PP5 primary: PP5 phosphatase inhibitors, primary screen, biochemical, fluorescence. AID 1987, 2009. 320,000 compounds, 0.18% hits. Serine/threonine-protein phosphatase 5 (Homo sapiens), P53041. inhibition, % at 6.7 µM. purified PP5c, OMFP substrate fluorescence;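 active = inhibition above the campaign's mean inhibition across all tested compounds plus 3 SD, cut at about 9.5% in these data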;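 also: 0% = DMSO only and 100% = 100 µM cantharidin control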
# Target sequence (P53041 whole entry, looked up): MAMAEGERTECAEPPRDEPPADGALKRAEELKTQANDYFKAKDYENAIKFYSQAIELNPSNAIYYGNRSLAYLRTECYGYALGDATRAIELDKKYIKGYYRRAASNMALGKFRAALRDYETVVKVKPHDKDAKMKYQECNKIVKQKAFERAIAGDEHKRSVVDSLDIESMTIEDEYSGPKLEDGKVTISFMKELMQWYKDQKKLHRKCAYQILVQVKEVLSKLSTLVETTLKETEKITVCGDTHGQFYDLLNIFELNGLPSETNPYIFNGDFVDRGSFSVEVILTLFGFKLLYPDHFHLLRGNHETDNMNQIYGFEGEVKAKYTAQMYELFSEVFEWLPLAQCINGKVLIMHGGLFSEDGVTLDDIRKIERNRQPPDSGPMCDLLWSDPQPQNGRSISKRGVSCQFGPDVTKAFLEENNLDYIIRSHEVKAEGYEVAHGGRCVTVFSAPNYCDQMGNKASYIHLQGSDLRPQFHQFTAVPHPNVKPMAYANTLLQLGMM
# Mdm2 MdmX PPI: inhibitors of human Mdm2-MdmX association, primary screen, cell-based, luminescence, split luciferase, SaOS-2, uHTS | 330,000 compounds, 3% hits | AID 485346, 2010 | Protein Mdm4 (Homo sapiens) + E3 ubiquitin-protein ligase Mdm2 (Homo sapiens), … | inhibition, % at 8 µM | SaOS-2 split-luciferase Mdm2/MdmX complementation;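 active = inhibition of at least 50% at 8 µM in the primary screen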
# CSC inhib: cancer stem cell viability inhibitors, primary screen, luminescence; inhibition, % at 7.5 µM; cancer stem cell-like cells viability; AID 2717, 2010; 300,000 compounds, 1.1% hits; in the data active = inhibition above about 75%; inconclusive = no clear call, values can overlap the other calls; tested in HMLE shEcad cells
# Beta apoptosis: inhibitors of cytokine-induced beta cell apoptosis, primary screen, luminescence. INS-1E cytokine-induced death, ATP luminescence, 48 h; percent of positive-control rescue, neutral wells zero. protection from apoptosis, % (concentration not given with the values). 300,000 compounds, 0.8% hits;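 active = Every replicate reaches about 75%, or at least half do and their mean reaches it too, limit read from the data; inconclusive = At least half of replicates reach the limit but their mean does not; inactive = Under half of replicates reach the limit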;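 also: 0% = cytokine-treated negative control wells and 100% = positive control rescue; higher means more ATP so stronger rescue from cytokine killing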
# Calb FLC: C. albicans growth inhibition with fluconazole, primary screen, CaCi-2 strain, Alamar Blue fluorescence | C. albicans CaCi-2 (fluconazole-resistant clinical isolate) + fluconazole, 48 h | growth inhibition, % (test concentration not listed) | 300,000 compounds, 0.57% hits | AID 1979, 2009;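 active = growth inhibition above about 58% in most replicates, limit read from the data, passing the limit was not always enough; inconclusive = exactly half the replicates above a set limit; inactive = most replicates below a set limit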;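 also: all wells also contain fluconazole at 8 µg/ml as a sub-toxic cotreatment; 0% = median of DMSO wells and 100% = median of geldanamycin control wells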
# Mdm2-MdmX conf: Mdm2-MdmX complex disruptors, retested hits, confirmation, luminescence, single concentration; inhibition, % at 8 µM; shares compounds with Mdm2 MdmX PPI; AID 489028, 2010; 10,000 compounds, 55% hits; Mdm2-MdmX binding, luminescent assay; in the data active = inhibition above about 40%
# FLuc counter: full-length luciferase signal inhibition, confirmation, counter-screen for Mdm2/MdmX interaction inhibitor project, cell-based, single concentration, SaOS-2; shares compounds with Mdm2 MdmX PPI; SaOS-2 full-length luciferase counterscreen, luminescence; inhibition, % at 8 µM; 6,200 compounds, 77% hits; AID 504607, 2011;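 active = mean inhibition at 8 µM reaching about 37%, which flags the compound as non-specific, limit read from the data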;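 also: p53-null SaOS-2 cells with luciferase driven by a doxycycline-inducible promoter; compound on cells about two nights before reading with doxycycline added after day one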
# Starred values were filed as active, the others as inactive; u = inconclusive; x = no result given.
SMILES,PP1 counter,PP5 primary,Mdm2 MdmX PPI,CSC inhib,Beta apoptosis,Calb FLC,Mdm2-MdmX conf,FLuc counter
CCCC(=O)N1CCN(c2ccc(NC(=O)c3cccs3)cc2Cl)CC1,-6.8,4.9,3.2,x,-1.4,u,x,x
COc1cccc(-c2c(C(=O)N/N=C(\C)c3ccncc3)nnn2-c2nonc2N)c1,-4.3,-0.6,18.8,-11.4,-11.0,-0.3,x,x
Cc1ccnc(NC(=O)CSc2nnc3c(n2)[nH]c2ccccc23)c1,-2.3,-2.5,55.1*,17.7,-19.0,20.9,56.0*,98.9*
COc1ccc(C(CNC(=O)c2ccc(S(=O)(=O)N3CC(C)CC(C)C3)cc2)N(C)C)cc1 (stereo not drawn),x,x,51.4*,34.4,6.0,x,17.1,x
CCOc1cc(NC(=O)c2ccco2)c(OCC)cc1NC(=O)COc1ccccc1C,-4.2,3.2,99.4*,9.8,3.2,7.9,35.4,33.4
COCCOC(=O)c1[nH]c2c(c1C)C(=O)CC(c1cccs1)C2 (stereo not drawn),x,x,x,x,x,0.1,x,x
Cc1ccc(Nc2nnc(SC(C)C(=O)NCC3CCCO3)s2)cc1 (stereo not drawn),x,x,15.9,-7.8,-1.8,x,x,x
Cn1nnnc1Sc1ncnc2scc(-c3ccc(C(F)(F)F)cc3)c12,-0.4,0.8,97.8*,93.9*,12.5,x,98.8*,50.0*
Cc1cccc(/C=C/C(=O)c2ccc(NC3=NCCCS3)cc2)c1,2.2,4.7,86.1*,43.5,8.9,x,57.8*,57.4*
CCOC(=O)c1[nH]c2ccccc2c1NC(=O)c1ccc(S(=O)(=O)N2CCCCC2)cc1,1.2,-0.1,3.0,-2.5,x,8.6,x,x
CCN(CC)CCNC(=O)c1cc2c(s1)-c1ccccc1SC2,-1.5,0.8,63.6*,51.4,41.1,-0.7,48.4*,78.6*
Cc1[nH]n(-c2ccccc2)c(=O)c1N=Nc1ccc2c(c1)OCCO2,5.9,1.6,-175.0,-3.0,3.8,-1.8,x,x
CCOCCOC(=O)c1[nH]c2c(c1C)C(=O)CC(c1ccccc1)C2 (stereo not drawn),-2.0,-0.2,50.1*,55.1,41.6,-4.1,55.8*,95.7*
CCOC(=O)c1ccc(Cl)c(NC(=O)c2ccc(-c3ccccc3)cc2)c1,-0.8,0.9,35.6,-1.1,5.9,4.6,x,x
CN(C)C(=O)CCc1ccc2c3c([nH]c2c1)[C@]1(CCC2CCCC2)[C@@H](C(=O)N2CCOCC2)C[C@H](CC(=O)NCCC2=CCCCC2)C(=O)N1CC3,x,x,54.4*,x,x,x,57.0*,60.7*
O=C(O)Cc1sc(N/N=C\c2ccccc2)nc1-c1ccccc1,9.2,3.5,-55.4,1.1,2.0,12.2,x,x
COC(=O)C1=C(C)N(Cc2ccccc2)C(=NCc2ccccc2)N[C@H]1c1cccc(C(F)(F)F)c1,x,x,98.0*,121.9*,112.9*,x,35.7,x
COc1cc(NC(=O)c2cccc([N+](=O)[O-])c2)ccc1NC(=O)c1cc2ccccc2o1,1.7,-0.9,81.4*,4.2,11.2,0.1,31.2,87.8*
Cn1cnc2c1c(=O)n(Cc1ccc(Cl)cc1Cl)c(=O)n2C,-2.3,1.2,3.7,-7.1,-4.0,-4.0,x,x
Cc1c(OCC(=O)N[C@@H](Cc2ccccc2)C(=O)O)ccc2c3c(c(=O)oc12)CCC3,0.1,0.4,7.6,-7.2,-5.6,6.1,x,x
Cn1nnnc1Sc1ncnc2scc(-c3cccc(F)c3)c12,-2.9,-0.7,97.7*,-2.3,4.7,x,98.6*,53.4*
Cc1ccc(C(=O)NCCOc2ccc(Cl)cc2)cc1,-6.1,0.9,-30.7,-5.0,-6.4,-3.5,x,x
Cc1nc2c3cc(F)ccc3n(Cc3ccccc3)c2s1,3.6,3.2,53.0*,118.4*,100.5*,-11.6,55.0*,68.6*
N=c1n(CCO)c2ccccc2n1CCOc1ccc(Cl)cc1Cl,0.1,-0.5,97.4*,12.2,9.7,13.1,41.9*,25.4
COc1ccc(NS(=O)(=O)c2cc(C)ccc2NC(=O)c2cc(C)oc2C)cc1,2.4,6.9,63.9*,2.6,26.3,8.6,58.0*,125.6*
SMILES,PP1 counter,PP5 primary,Mdm2 MdmX PPI,CSC inhib,Beta apoptosis,Calb FLC,Mdm2-MdmX conf,FLuc counter
CCOC(=O)N1CCN(C(=O)c2ccc3nc(N4CCCCC4)sc3c2)CC1,0.3,-1.4,-10.9,0.1,3.8,-2.1,x,x
CCOC(=O)c1c(NC(=O)c2ccc(S(=O)(=O)N3CCOCC3)cc2)sc2c1CC(C)(C)NC2(C)C,-2.7,3.2,55.4*,12.0,-1.1,-7.2,34.4,x
OC(CNCc1ccccc1)Cn1ccc2ccccc21 (stereo not drawn),-0.3,-3.0,3.4,0.6,-7.1,-8.7,x,x
COCCn1c(SCCOc2ccccc2)nc2ccccc2c1=O,-2.1,5.1,9.8,3.9,1.9,0.6,x,x
CC(CCc1ccccc1)NC(=O)CNC(=S)N(Cc1cccs1)C1CCCC1 (stereo not drawn),x,x,x,x,x,7.9,x,x
CN(C)CCCNC(=S)NCC(c1ccc(Cl)cc1Cl)c1c[nH]c2ccccc12 (stereo not drawn),4.9,5.9,88.8*,-14.6,17.2,1.5,64.5*,29.2
Cc1ccc2c(c1)Oc1ccc(NC(=O)CCl)cc1C(=O)N2,2.0,-0.9,91.7*,45.3,8.7,38.0,86.8*,53.7*
CCOc1cccc(/C=N/NC(=S)Nc2ccccc2[N+](=O)[O-])c1O,12.8,2.6,84.6*,40.1,69.9,-20.2,83.3*,48.8*
CC(C)CC1NC(=O)c2ccc(Cl)cc2-n2c1nc1ccc(Cl)cc1c2=O (stereo not drawn),x,x,3.7,x,0.7,x,x,x
O=C1C2C3C=CC(C3=C(c3ccccc3)c3ccccc3)C2C(=O)N1Cc1ccccc1 (stereo not drawn),2.4,-0.9,79.2*,19.0,7.4,-1.4,-3.1,x
COc1ccc(-c2csc(NC(C)c3nc4cc(Cl)c(Cl)cc4n3CCCO)n2)cc1 (stereo not drawn),4.9,4.5,59.2*,-5.6,31.8,0.1,30.1,x
COc1ccc(CN2CCC(C(=O)Nc3ccc(Oc4cccnc4)cc3)CC2)c(C)c1C,-0.5,0.9,74.5*,44.1,-6.3,33.7,33.8,52.7*
N#Cc1ccc(-c2nc3ccc(Br)cc3c(=O)n2O)cc1,-2.5,-2.3,17.9,20.7,8.2,-5.2,x,x

# High-throughput results as filed in PubChem BioAssay.
